From PubChem BioAssay AID1233 (SRMLSC, 2008)
Measured potencies and affinities stand elsewhere. Unmarked numbers belong to inactive results.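 How the source made its calls: active means a dose-response curve fit returns a half-maximal inhibitory concentration, extrapolated values included; inactive means the fit returns no such concentration.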

The molecules below were run against HMG-CoA reductase [Enterococcus faecalis] (UniProt Q9FD70) (assay: inhibitors of E. faecalis class II HMGR, confirmation, biochemical, Enterococcus faecalis (AID 1233;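 further: 0% = full reaction carrier wells and 100% = background wells lacking mevalonate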)). Details: purified E. faecalis HMGR, NADPH absorbance 340 nm kinetics; series mostly up to 100 µM; inhibition: at the top concentration.

SMILES	inhibition [%]
O=C(COC(=O)c1ccncc1)Nc1ccccc1	-4.19
CCN(CC)CCOc1nc(C)nc2c1oc1ccccc12	-5.2
COc1cc(NC(=O)c2cc3nc(-c4ccccc4)cc(-c4ccccc4)n3n2)cc(OC)c1OC	-0.02
COc1ccc(-c2cc(C(=O)Nc3c(C)nn(Cc4ccc(Cl)cc4)c3C)no2)cc1	0.84
Cc1cccc(Nc2nnc(SCC(=O)Nc3ncc(C(F)(F)F)cc3Cl)s2)c1C	-4.11
O=C(/C=C/c1cccs1)c1ccc(NC(=O)c2ccccc2F)cc1	-12.2
CCC(=O)N/N=C(\C)CC(=O)Nc1ccccc1-c1ccccc1	1.25
CCCc1nc(NCc2ccccn2)c2nnn(Cc3ccccc3F)c2n1	-4.22
Cc1ccc(S(=O)(=O)NCCCCCC(=O)N(C)C)cc1	-2.88
Cc1ccc(NC(=O)CCc2ccc(S(=O)(=O)N3CCOCC3)cc2)c(C)c1	-6.25
COc1ccccc1NC(=S)N1CCCc2ccccc21	0.02
Cc1ccc(S(=O)(=O)N(C)C)cc1NC(=O)COC(=O)CCC(=O)c1cccs1	-2.47
CC1(C)CC(CCC(=O)Nc2ccccc2Cl)C(=O)O1 (stereo not drawn)	-2.88
COc1ccccc1-c1c(C(F)(F)F)oc2cc(OC(=O)c3cccc([N+](=O)[O-])c3C)ccc2c1=O	-3.18
Cn1c(SCC(=O)N2CCCC2)nnc1-c1ccc(S(=O)(=O)N2CCCC2)cc1	-0.88
COc1ccc(Nc2ccc(S(=O)(=O)N3CCCCC3)cc2[N+](=O)[O-])cc1	7.35
COCCOC(=O)c1c(NC(=O)CN2CCOCC2)sc(C(N)=O)c1C	-6.21
O=C(COC(=O)CSc1cc(Cl)ccc1Cl)Nc1ncc(C(F)(F)F)cc1Cl	-8.13
